Laboratory results taken from the supplement of paper PMC12636033.
± gives the standard deviation of the averaged measurements. Over roughly 33,000 sequences, “E-score (rank enrichment, -0.5 to 0.5)” has its median near -0.0028; the highest 2% begin near 0.23. The entries come from a sample that favours the highest values as a whole.

System: 2Sb-muMax20 (muMax20 with two 1,3-bis(methyl)benzene Cys staples, A13C/A17C and Q88C/A92C, C-terminal Lys)
Test: PBM 8-mer E-score (E-score (rank enrichment, -0.5 to 0.5)); higher = stronger preferential binding
Experimental: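 Protein binding microarray (universal PBM chip covering all 10-mers in fixed probe flanks) with chemically synthesized human Max(13-93) bHLH-LZ analogs (not full-length Max) bearing noncanonical residues (hArg, Tha, Aib, Nle at 65) and aromatic Cys staples. Read-out per 8-mer (and its reverse complement): E-score (rank-based enrichment, -0.5 to 0.5) and Z-score of median probe intensity.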

| Sequence | PBM 8-mer E-score |
| --- | --- |
| CAATTATA | 0.115 ± 0.045 |
| CGTATACC | -0.123 ± 0.0037 |
| TCTCGCCA | 0.0619 ± 0.024 |
| AACACTAG | 0.193 ± 0.0046 |
| CATTAATA | 0.148 ± 0.024 |
| AACGTTCC | 0.142 ± 0.028 |
| GTACCCAA | 0.153 ± 0.0022 |
| CAACAGAC | 0.0401 ± 0.00088 |
| CTGTACAA | 0.0289 ± 0.12 |
| ATGGCTAC | 0.106 ± 0.049 |
| ACAATCGG | -0.076 ± 0.075 |
| GACCCCTC | 0.0964 ± 0.036 |
| CCTCTAAC | -0.122 ± 0.012 |
| CCCCAACC | 0.131 ± 0.087 |
| AAGCAATC | 0.256 ± 0.026 |
| GTTGGGGA | 0.166 ± 0.092 |
| TCGGACGA | -0.0961 ± 0.011 |
| GGGACCGA | -0.24 ± 0.04 |
| CATTAGAA | 0.00421 ± 0.034 |
| TACATTAA | 0.25 ± 0.03 |
| CTAGGGTA | -0.0583 ± 0.021 |
| AATCACAA | 0.166 ± 0.021 |
| AATCCCCG | 0.0673 ± 0.076 |
| CCCCCCCG | -0.2 ± 0.13 |
| CCACAGAG | -0.0457 ± 0.076 |

| Sequence | PBM 8-mer E-score |
| --- | --- |
| CCACTCAA | 0.199 ± 0.032 |
| AACGTACA | 0.0315 ± 0.031 |
| TATAAACA | 0.156 ± 0.011 |
| ATAAATTG | 0.165 ± 0.082 |
| AGTATTAT | -0.0141 ± 0.036 |
| AAAAATTA | 0.0513 ± 0.022 |
| AATTGGGT | 0.2396 ± 0.0021 |
| ACTATATC | 0.271 ± 0.019 |
| GCGCCCCA | 0.0563 ± 0.082 |
| GTGTTTGA | 0.1 ± 0.029 |
| GCGATCGC | 0.261 ± 0.0046 |
| ATGGGGCA | 0.247 ± 0.015 |
| CTTTCTCC | 0.00231 ± 0.006 |
| AAACAAAA | 0.133 ± 0.04 |
| ATGAGGCA | 0.0329 ± 0.044 |
| AGAAATTC | 0.0899 ± 0.038 |
| AACATAAT | 0.297 ± 0.014 |
| ACGCCCCG | -0.046 ± 0.025 |
| ATTACACG | 0.0209 ± 0.026 |
| CCCGCGAG | 0.015 ± 0.026 |
| GCCCACAC | 0.0967 ± 0.059 |
| ATACGTTG | 0.11 ± 0.057 |
| CGGACTAG | -0.0898 ± 0.0032 |
| GCAGAAAA | 0.0213 ± 0.046 |
| CCTGCGAA | -0.0794 ± 0.0094 |

| Sequence | PBM 8-mer E-score |
| --- | --- |
| TACGTGAA | 0.0248 ± 0.06 |
| CGAATGCC | -0.00354 ± 0.078 |
| AACGAGTG | -0.131 ± 0.02 |
| AAGGGGCT | 0.276 ± 0.0072 |
| AAATTATA | 0.253 ± 0.069 |
| ACAGTGAG | -0.03 ± 0.013 |
| TACCCCAA | 0.29 ± 0.036 |
| ATCGGGTG | -0.0686 ± 0.0025 |
| CGCCTCCG | -0.115 ± 0.014 |
| AATCACTC | -0.0758 ± 0.076 |
| CTTCCCGC | 0.0401 ± 0.037 |
| CATTGTAG | 0.033 ± 0.059 |
| ACTTACCC | 0.166 ± 0.053 |
| ATGATCCG | -0.186 ± 0.035 |
| ACACAAGA | 0.0809 ± 0.01 |
| AAGTTTAC | -0.0181 ± 0.035 |
| AGCGCTCA | -0.0925 ± 0.0074 |
| CCAGACGC | -0.135 ± 0.041 |
| AGGGTGGA | -0.0307 ± 0.022 |
| CTGTTTAA | 0.0361 ± 0.028 |
| CAGGAATA | -0.0263 ± 0.13 |
| ACCCACCC | 0.417 ± 0.02 |
| CCGCACTA | -0.0974 ± 0.0081 |
| TTAACTAA | 0.241 ± 0.014 |
| CAACCTTG | -0.0156 ± 0.0055 |

| Sequence | PBM 8-mer E-score |
| --- | --- |
| CCACTTAA | 0.0781 ± 0.04 |
| GTCCATTA | 0.107 ± 0.015 |
| ACATGCAC | 0.0993 ± 0.062 |
| GCATAACA | 0.251 ± 0.042 |
| AAGGCCGA | -0.0488 ± 0.013 |
| ACCGGGAT | -0.253 ± 0.025 |
| AACTATAA | 0.102 ± 0.024 |
| CGTTATAA | 0.129 ± 0.021 |
| ACCGCCCC | 0.171 ± 0.074 |
| ATGGTTAC | -0.0452 ± 0.019 |
| TGATGGCA | 0.0723 ± 0.063 |
| AACATCGA | 0.0919 ± 0.039 |
| ATATTAAA | 0.234 ± 0.046 |
| CACAGCAA | 0.0823 ± 0.098 |
| CGTCTGAG | -0.115 ± 0.054 |
| AGCTACTA | 0.0815 ± 0.033 |
| CTATCCTC | -0.015 ± 0.015 |
| CACTGCGG | -0.115 ± 0.052 |
| AGTGGGTG | 0.259 ± 0.0086 |
| ATCGCCAA | -0.0483 ± 0.083 |
| GGCCCCAC | 0.103 ± 0.019 |
| ATATGGAA | 0.0497 ± 0.036 |
| CCCCCTCC | -0.0384 ± 0.17 |
| ACAGGAGC | -0.00133 ± 0.025 |
| ATAAGTAC | 0.236 ± 0.016 |

| Sequence | PBM 8-mer E-score |
| --- | --- |
| TATATTAA | 0.158 ± 0.011 |
| GTGATCAA | -0.00195 ± 0.013 |
| CATGCAAG | 0.0851 ± 0.0044 |
| CTATTACA | 0.14 ± 0.041 |
| CCGCCCCG | 0.287 ± 0.1 |
| CCATCTTC | 0.0281 ± 0.036 |
| CGTCGCGC | -0.0442 ± 0.0083 |
| TAATATTA | 0.35 ± 0.0053 |
| CGAGTCAG | -0.177 ± 0.05 |
| GTTTCTGA | 0.0103 ± 0.029 |
| TAATATGA | 0.168 ± 0.022 |
| GAACTATC | 0.0395 ± 0.014 |
| CGCATGCG | 0.279 ± 0.067 |
| ATCGTCCG | -0.149 ± 0.027 |
| TACATGTA | 0.238 ± 0.06 |
| AAAAGCTC | -0.0474 ± 0.048 |
| GGAGGGAC | -0.162 ± 0.097 |
| CACCCATG | -0.0354 ± 0.1 |
| AGCATTGG | -0.0228 ± 0.0039 |
| CCAAGCAA | 0.0514 ± 0.029 |
| CGTGCACG | 0.357 ± 0.019 |
| CACATGTC | -0.0158 ± 0.02 |
| GTGCCCGA | -0.169 ± 0.03 |
| AATACGTC | 0.0547 ± 0.024 |
| AACCGTGC | -0.0303 ± 0.0035 |

| Sequence | PBM 8-mer E-score |
| --- | --- |
| CAATAACG | 0.105 ± 0.029 |
| CCCTGAGC | 0.0168 ± 0.058 |
| ACCATTAA | 0.298 ± 0.038 |
| AAACATAT | 0.247 ± 0.042 |
| CCCTCCGC | -0.0855 ± 0.048 |
| AGGGGCAA | 0.159 ± 0.017 |
| ATGGTGCA | 0.196 ± 0.05 |
| AATGCTTG | -0.00273 ± 0.049 |
| GAGCAGCA | -0.143 ± 0.042 |
| TTAAAGAA | 0.125 ± 0.032 |
| TACATGCA | 0.181 ± 0.0009 |
| GATACGCA | 0.115 ± 0.031 |
| CTCGCGAC | 0.107 ± 0.013 |
| AAATGTGG | 0.114 ± 0.11 |
| AGTCTACA | -0.0861 ± 0.047 |
| ATGAATGG | 0.297 ± 0.033 |
| AAGATCTA | -0.0269 ± 0.015 |
| GTATTACA | 0.253 ± 0.024 |
| AATCACGT | 0.26 ± 0.025 |
| GCTCTGGA | -0.0441 ± 0.02 |
| CAATTCCG | -0.0516 ± 0.045 |
| ACATGCAT | 0.363 ± 0.013 |
| ACCCGCCG | 0.0869 ± 0.081 |
| CTTGGGGA | 0.269 ± 0.046 |
| CCACCCTA | 0.189 ± 0.0062 |

| Sequence | PBM 8-mer E-score |
| --- | --- |
| CATATATA | 0.194 ± 0.0063 |
| TAGCCCAA | 0.0876 ± 0.027 |
| ATGAAATA | 0.169 ± 0.024 |
| AGTTATAA | 0.141 ± 0.061 |
| AATATGAT | 0.252 ± 0.03 |
| ATATAGCC | 0.234 ± 0.01 |
| TAACGGAA | 0.149 ± 0.021 |
| CCATGTGA | 0.109 ± 0.036 |
| GAAAATTA | 0.2425 ± 0.002 |
| TCCGAGCA | -0.1624 ± 0.00048 |
| AATGGGTA | 0.039 ± 0.0031 |
| AATAGCAA | 0.106 ± 0.11 |
| AAACGACT | 0.24 ± 0.023 |
| CGATATAA | 0.262 ± 0.066 |
| ATATTATC | 0.112 ± 0.0097 |
| CGCGACCG | -0.221 ± 0.029 |
| GCCCCTCA | -0.0171 ± 0.064 |
| ATATTAGC | 0.125 ± 0.041 |
| GATAGGGA | -0.111 ± 0.072 |
| AATAGCAG | -0.0835 ± 0.028 |
| CGACATTC | -0.0236 ± 0.057 |
| ATTTACGA | 0.13 ± 0.011 |
| ATTGTTGC | 0.00699 ± 0.061 |
